Potency, outcome and max activation data for nine molecules are collected here from PubChem BioAssay (Tox21).

Unmarked numbers belong to inactive results. Results filed as inconclusive are left out. The source made the active and inactive calls. Unless noted, calls come from the whole dose curve; as a rule, active = well fitted curve in the direction sought with a large enough effect in the repeat runs; inconclusive = weak or mixed curves; inactive = no such curve, though single readings can be large; an effect the other way counts as inactive or inconclusive.

The target of assay [1] is Progesterone receptor (Homo sapiens) (UniProt P06401). Briefly: qHTS assay to identify small molecule agonists of the progesterone receptor (PR) signaling pathway (AID 1346784; calls by dose curve; note: nearly all actives have a fitted effect of over 30% in size). A digest of the protocol: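 The screen uses PR-UAS-bla HEK 293T cells in charcoal-stripped serum (2%). Compounds are applied for 16 hr at 37C after a 6 hr pre-incubation, and reporter activity is detected with a FRET beta-lactamase substrate after 2 hr at room temperature.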
Progesterone receptor (Homo sapiens), sequence (P06401 whole entry, looked up): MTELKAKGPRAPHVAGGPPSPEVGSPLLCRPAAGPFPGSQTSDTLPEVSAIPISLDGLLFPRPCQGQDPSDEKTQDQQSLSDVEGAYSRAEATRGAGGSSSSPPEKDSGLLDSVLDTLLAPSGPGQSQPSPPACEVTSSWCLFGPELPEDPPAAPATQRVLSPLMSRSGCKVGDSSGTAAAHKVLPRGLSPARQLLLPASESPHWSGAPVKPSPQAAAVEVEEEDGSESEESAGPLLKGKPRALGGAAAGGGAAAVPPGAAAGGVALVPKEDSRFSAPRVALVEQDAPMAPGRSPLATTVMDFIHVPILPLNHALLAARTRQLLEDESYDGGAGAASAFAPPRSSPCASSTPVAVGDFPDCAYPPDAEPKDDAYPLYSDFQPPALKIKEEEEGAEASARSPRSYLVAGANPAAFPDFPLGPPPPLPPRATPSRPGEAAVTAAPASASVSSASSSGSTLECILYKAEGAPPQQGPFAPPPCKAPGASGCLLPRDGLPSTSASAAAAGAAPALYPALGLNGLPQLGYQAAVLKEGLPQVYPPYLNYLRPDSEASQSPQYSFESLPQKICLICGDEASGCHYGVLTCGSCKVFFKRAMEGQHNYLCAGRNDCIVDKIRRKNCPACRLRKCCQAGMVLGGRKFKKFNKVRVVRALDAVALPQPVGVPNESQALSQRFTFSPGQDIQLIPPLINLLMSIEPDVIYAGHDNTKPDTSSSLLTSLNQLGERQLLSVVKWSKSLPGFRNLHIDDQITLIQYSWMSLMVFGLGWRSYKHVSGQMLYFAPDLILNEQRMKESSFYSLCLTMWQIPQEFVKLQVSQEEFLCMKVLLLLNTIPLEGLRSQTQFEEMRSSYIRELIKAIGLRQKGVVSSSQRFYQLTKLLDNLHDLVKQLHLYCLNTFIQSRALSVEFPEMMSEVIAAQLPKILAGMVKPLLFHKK
(Quantitative high-throughput screening tests each substance at several concentrations.)

For assay [2] the target is unchanged. Nature of the assay: qHTS assay to identify small molecule antagonists of the progesterone receptor (PR) signaling pathway (AID 1346795; active = well fitted inhibition curve with a large enough effect in the signal ratio in the repeat runs, not every such curve was filed as active; the % refers to the signal ratio). Put shortly: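 After 6 hr plating at 37C in 2% stripped-serum medium, PR-UAS-bla HEK293T cells got compounds, then 1 nM R5020. Sixteen hours later, LiveBLAzer substrate was applied for 2 hr at room temperature and fluorescence was recorded.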

Assay [3] in a line: qHTS assay to identify small molecule antagonists of the progesterone receptor (PR) signaling pathway - cell viability counter screen (AID 1346798). Note: series mostly up to about 92 µM; nearly all actives have a fitted effect of over 50% in size. A digest of the protocol:
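Viability was determined by ATP-based luminescence (CellTiter-Glo) in PR-UAS-bla HEK293T cells cultured in 2% charcoal-stripped serum and incubated 16 hr with compounds under R5020 stimulation.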

The nature of assay [4]: qHTS assay to identify small molecule agonists of the progesterone receptor (PR) signaling pathway - cell viability counter screen (AID 1346799; calls by dose curve; note: nearly all actives have a fitted effect of over 45% in size). A digest of the protocol: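 Viability was scored by ATP luminescence (CellTiter-Glo, 30 min, room temperature) in the same wells used for the reporter readout, after 16 hr compound exposure of PR-UAS-bla HEK293T cells.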
Assay [5] is described as follows: qHTS assay to identify small molecule antagonists of the TGF-beta/Smad signaling pathway - cell viability counter screen (AID 1346824). Note: nearly all actives have a fitted effect of over 50% in size. Note: potency is the fitted concentration of half-maximal effect. A digest of the protocol:
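SBE-bla HEK 293T cells, incubated overnight, then compound plus 0.25 ng/mL TGF-beta1 (stock added) for 5 hr at 37 C. Viability was read in the same wells by CellTiter-Glo luminescence after 30 min at room temperature.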

The nature of assay [6]: qHTS assay to identify small molecule agonists of the TGF-beta/Smad signaling pathway - cell viability counter screen (AID 1346829). Note: top concentration of the series differs between compounds; nearly all actives have a fitted effect of over 45% in size. Put shortly:
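Luminescence from CellTiter-Glo, read after a 30 min room-temperature incubation, gives cell viability of SBE-bla HEK 293T cells treated 5 hr with compounds at 37 C.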

Assay [7] can be described thus: qHTS assay to identify small molecule agonists of the TGF-beta/Smad signaling pathway (AID 1346859; active = well fitted activation curve with a large enough effect in the signal ratio in the repeat runs, not every such curve was filed as active; the % refers to the signal ratio; note: series mostly up to about 77 µM). Put shortly: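 Dual-wavelength fluorescence (460/530 nm emission) quantified beta-lactamase expression under the Smad binding element in HEK 293T cells following 5 hr compound treatment at 37 C.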
Assay [8] has as its target Thyrotropin-releasing hormone receptor (Homo sapiens) (UniProt P34981). Briefly: qHTS assay to identify small molecule antagonists of the thyrotropin-releasing hormone receptor (TRHR) signaling pathway (AID 1346877; active = well fitted inhibition curve with a large enough effect in the repeat runs, not every such curve was filed as active; note: series mostly up to about 51 µM). A digest of the protocol:
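TRHR-expressing HEK293 cells were seeded, cultured 18 h at 37 °C, then loaded with calcium dye for 2 h. Compounds were pre-incubated 5 min at room temperature before 1 nM TRH (final) was added, and kinetic fluorescence was recorded for 3 min.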

The target is the same in assay [9]. Nature of the assay: qHTS assay to identify small molecule agonists of the thyrotropin-releasing hormone receptor (TRHR) signaling pathway (AID 1346891; calls by dose curve; note: series mostly up to about 58 µM). Put shortly:
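Kinetic fluorescence (3 min, 1 s intervals) reported intracellular calcium after compound transfer onto TRHR-Hek293 cells pre-loaded with dye for 2 h at 37 °C.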

The nature of assay [10]: Human pregnane X receptor (PXR) small molecule agonists, qHTS cell viability counter screen (AID 1346977). Note: nearly all actives have a fitted effect of over 50% in size. Note: potency is the fitted concentration of half-maximal effect. A digest of the protocol:
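HepG2 cells stably carrying the PXR-Luc reporter are cultured with 5% charcoal-stripped FBS and treated with compounds for 24hr. CellTiter-Fluor is added at 23hr and fluorescence is read after 1hr.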

A short description of assay [11]: Caspase-3/7 induction in HepG2 cells by small molecules, qHTS assay (AID 1346978). Note: nearly all actives have a fitted effect of over 15% in size. Put shortly: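 Wild-type HepG2 cells, 2,000/well, settled 5 hr at 37 C and 5% CO2, then compound-treated for 17 hr; caspase-3/7 activity read by luminescent Caspase-Glo 3/7 after 30 min at room temperature.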
The nature of assay [12]: Caspase-3/7 induction in CHO-K1 cells by small molecules, qHTS cell viability counter screen (AID 1346979). Note: nearly all actives have a fitted effect of over 35% in size. Note: potency is the fitted concentration of half-maximal effect. Put shortly:
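Seeding: 1,500 CHO-K1 cells/well. Rest: 5hr, 37C. Treatment: compounds in DMSO, 16hr. Read: CellTiter-Fluor, 1hr, fluorescence.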

Assay [13] can be described thus: Caspase-3/7 induction in CHO-K1 cells by small molecules, qHTS assay (AID 1346980). Note: nearly all actives have a fitted effect of over 15% in size. Put shortly: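 Wild-type CHO-K1 cells exposed to compounds for 17hr at 37 C, 5% CO2. Caspase-3/7 activity then measured by Caspase-Glo 3/7 luminescence after 30min at room temperature.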
A short description of assay [14]: Caspase-3/7 induction in HepG2 cells by small molecules, qHTS cell viability counter screen (AID 1346981). Note: series mostly up to about 92 µM; nearly all actives have a fitted effect of over 30% in size. Put shortly:
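Wild-type HepG2 cells (2,000/well) were allowed to settle for 5 hr at 37 C, 5% CO2, then dosed with compounds in DMSO by pin transfer. After 16 hr at 37 C, CellTiter-Fluor was added and fluorescence read 1 hr later.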

The target in assay [15] is Nuclear receptor subfamily 1 group I member 2 (Homo sapiens) (UniProt O75469). Briefly: Human pregnane X receptor (PXR) small molecule agonists, qHTS assay (AID 1346982). Note: nearly all actives have a fitted effect of over 35% in size. Note: potency is the fitted concentration of half-maximal effect. A digest of the protocol:
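PXR-Luc HepG2 cells (CYP3A4 promoter-driven luciferase) were seeded in medium with 5% charcoal-stripped FBS, left 5 hr at 37 C, then exposed to compounds in DMSO for 24 hr. Luminescence was read after ONE-Glo addition.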

Assay [16] addresses Acetylcholinesterase (Homo sapiens) (UniProt P22303). Nature of the assay: Acetylcholinesterase (AChE) small molecule antagonists: colormetric cell-based qHTS assay (AID 1347395; calls by dose curve; note: nearly all actives have a fitted effect of over 30% in size). A digest of the protocol:
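Quantitative HTS in attached SH-SY5Y cells: 30 min compound exposure, then 90 min with acetylthiocholine and DTNB at 37 C; colour from thiocholine reports AChE activity.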

Assay [17] can be described thus: qHTS assay to identify small molecule agonists of the estrogen receptor alpha (ER-alpha) signaling pathway in the presence of an antagonist - cell viability counter screen (AID 1259386).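 Note: cells exposed to compounds for 22 h at 37 °C before the viability read; nearly all actives have a fitted effect of over 30% in size.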 Note: potency is the fitted concentration of half-maximal effect. Put shortly: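 VM7Luc4E2 cells (endogenous full-length ER-alpha, 4×ERE-luciferase) were held 5 days in phenol red-free medium with 10% charcoal-stripped FBS, plated, then given 10.0nM ICI-182,780 and compounds at 15 concentrations for 22hr at 37C; viability read by CellTiter-Fluor fluorescence.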

Assay [18] deals with Nuclear receptor subfamily 1 group I member 2 (Rattus norvegicus) (UniProt Q9R1A7). Nature of the assay: Rat pregnane X receptor (rPXR) activation by small molecules, qHTS assay (AID 1346983). Note: nearly all actives have a fitted effect of over 20% in size. The settings on record: rPXR luciferase reporter cells, One-Glo luminescence, 24 h; max activation: active compounds read high. Put shortly:
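Cell-based rPXR activation assay: rPXR cells, 2,000 per well, rested 5hr at 37 C, then exposed to compounds in DMSO for 24 hr at 37 C. Luciferase activity read by One-Glo luminescence after 30 min at room temperature.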

Assay [19] addresses Nuclear receptor subfamily 1 group I member 2 (Homo sapiens) (UniProt O75469). Nature of the assay: CYP3A4 induction through human pregnane X receptor (PXR) by small molecules, qHTS assay (AID 1346984). Note: nearly all actives have a fitted effect of over 40% in size. Put shortly: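 DPX-2 cells (HepG2 co-transfected with PXR and CYP3A4 promoter-luciferase) treated with compounds 24 h at 37C; luciferin-IPA CYP3A4 substrate 3uM final added for 3 h, then One-Glo; luminescence read. qHTS format.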

Assay [20] shares this target. Nature of the assay: Human pregnane X receptor (PXR) activation by small molecules, qHTS assay (AID 1346985). Note: nearly all actives have a fitted effect of over 40% in size. Put shortly:
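DPX-2 cells (HepG2 co-transfected with a PXR response element and a CYP3A4-promoter luciferase construct) were seeded at 2,000 per well, rested 5 hr at 37C, then exposed to DMSO-dissolved compounds for 24 hr. Activation was read as luciferase luminescence.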
% is set by controls: 0 for no effect and ±100 for the full control effect.

Thyrotropin-releasing hormone receptor (Homo sapiens), sequence (P34981 whole entry, looked up): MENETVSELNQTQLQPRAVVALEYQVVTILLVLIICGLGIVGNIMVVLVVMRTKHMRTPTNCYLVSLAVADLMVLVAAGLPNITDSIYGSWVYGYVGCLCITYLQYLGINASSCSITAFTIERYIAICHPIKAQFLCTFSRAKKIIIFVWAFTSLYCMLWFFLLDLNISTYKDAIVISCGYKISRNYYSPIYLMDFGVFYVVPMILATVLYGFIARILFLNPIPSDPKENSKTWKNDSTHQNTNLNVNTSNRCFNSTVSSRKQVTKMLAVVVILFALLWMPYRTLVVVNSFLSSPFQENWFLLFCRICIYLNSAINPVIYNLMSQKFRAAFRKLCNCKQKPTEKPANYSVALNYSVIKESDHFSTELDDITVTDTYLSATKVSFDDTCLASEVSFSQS
Acetylcholinesterase (Homo sapiens), sequence (P22303 whole entry, looked up): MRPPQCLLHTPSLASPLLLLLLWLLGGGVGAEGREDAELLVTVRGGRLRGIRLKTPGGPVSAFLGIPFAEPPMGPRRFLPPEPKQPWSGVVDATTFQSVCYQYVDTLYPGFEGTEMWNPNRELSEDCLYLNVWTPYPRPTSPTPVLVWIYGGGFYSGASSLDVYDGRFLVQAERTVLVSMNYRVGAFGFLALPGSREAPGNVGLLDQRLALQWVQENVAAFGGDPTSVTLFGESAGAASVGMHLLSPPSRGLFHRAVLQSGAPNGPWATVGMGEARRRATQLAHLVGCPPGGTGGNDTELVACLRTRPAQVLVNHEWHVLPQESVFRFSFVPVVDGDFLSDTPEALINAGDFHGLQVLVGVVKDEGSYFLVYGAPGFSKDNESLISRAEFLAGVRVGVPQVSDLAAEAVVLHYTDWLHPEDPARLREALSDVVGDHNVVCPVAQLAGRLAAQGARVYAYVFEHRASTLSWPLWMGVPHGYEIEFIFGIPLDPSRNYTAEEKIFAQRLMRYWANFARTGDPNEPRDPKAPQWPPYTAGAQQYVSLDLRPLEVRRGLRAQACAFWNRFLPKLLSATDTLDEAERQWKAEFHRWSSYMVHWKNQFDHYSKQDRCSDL
Nuclear receptor subfamily 1 group I member 2 (Homo sapiens), sequence (O75469 whole entry, looked up): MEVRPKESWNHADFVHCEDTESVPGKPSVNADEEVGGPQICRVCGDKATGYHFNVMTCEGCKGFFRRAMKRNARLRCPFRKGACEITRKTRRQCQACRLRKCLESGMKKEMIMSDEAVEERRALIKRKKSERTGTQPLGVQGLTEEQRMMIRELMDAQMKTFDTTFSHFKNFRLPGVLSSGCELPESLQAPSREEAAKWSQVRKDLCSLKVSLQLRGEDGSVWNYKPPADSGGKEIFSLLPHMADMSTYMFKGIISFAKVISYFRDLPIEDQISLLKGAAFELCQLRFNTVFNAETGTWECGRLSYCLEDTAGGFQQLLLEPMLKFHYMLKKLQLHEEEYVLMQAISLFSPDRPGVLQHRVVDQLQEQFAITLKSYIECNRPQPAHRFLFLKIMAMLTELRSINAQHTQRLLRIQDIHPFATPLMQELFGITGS
Nuclear receptor subfamily 1 group I member 2 (Rattus norvegicus), sequence (Q9R1A7 whole entry, looked up): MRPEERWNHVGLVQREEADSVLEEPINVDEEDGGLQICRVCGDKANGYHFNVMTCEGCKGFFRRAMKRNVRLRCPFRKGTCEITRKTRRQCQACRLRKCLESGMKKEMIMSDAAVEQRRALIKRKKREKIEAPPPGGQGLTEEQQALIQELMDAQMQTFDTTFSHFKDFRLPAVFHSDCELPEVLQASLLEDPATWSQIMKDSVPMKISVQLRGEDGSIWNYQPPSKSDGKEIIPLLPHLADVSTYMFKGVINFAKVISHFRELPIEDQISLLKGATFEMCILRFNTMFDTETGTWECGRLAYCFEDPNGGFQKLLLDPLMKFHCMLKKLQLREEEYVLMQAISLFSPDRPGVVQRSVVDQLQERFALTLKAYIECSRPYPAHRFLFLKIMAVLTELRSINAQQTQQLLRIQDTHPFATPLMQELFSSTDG

In the case of `CCCSC(=O)N(CCC)CCC`, the Potency result in assay [1], in [2], in assay [3], in assay [4], in [5] and in assay [10] was “inactive” in each case. Besides, the Potency entry in assay [11], in [12], in [13], in assay [14], in [15] and in assay [16] was “inactive” each time. The molecule was called inactive in [6], in [7], in assay [8] and in [9].
As for `CCOC(=O)C1(c2ccccc2)CCN(CCc2ccc(N)cc2)CC1`, the Potency result in assay [1], in assay [2], in [3], in assay [4], in [5] and in assay [11] was “inactive” each time. Moreover, the Potency result in [12], in assay [14] and in [16] was “inactive” in each case. For the same molecule, the outcome in assay [6] and in [7] was inactive. Also, the Potency in [15] is 3.76 µM (active).
Turning to `O=C1OC(CCN2CCCCC2)OC1(c1ccccc1)c1ccccc1` (centres undefined), the Potency result in assay [17], in assay [3], in [5], in assay [10], in assay [11] and in assay [13] was “inactive” throughout. For the same molecule, the Potency entry in assay [15] and in assay [16] was “inactive” in each case. Further, the outcome in [6], in [7], in assay [8] and in [9] was inactive.
On to `C=CCC1=C(C)[C@@H](OC(=O)[C@@H]2[C@@H](C=C(C)C)C2(C)C)CC1=O`, for which the Potency in [17] was 48.6 µM (active); in assay [5], 49 µM (active); in assay [10] it was 61.1 µM (active); in [12] it was 43.3 µM (active); in [15], 9.69 µM (active). In addition, the molecule was called inactive in assay [8] and in assay [9]. Also, the Potency result in assay [11] and in assay [16] was “inactive” throughout.
As to `CCC(C)n1c(=O)[nH]c(C)c(Br)c1=O` (centres undefined), the Potency result in assay [17], in assay [3], in assay [5], in assay [10], in [11] and in assay [12] was “inactive” each time. The Potency entry in [13], in assay [14], in [15] and in assay [16] was “inactive” each time. Moreover, the call in [6], in [7], in assay [8] and in [9] was inactive.
Turning to `CCCCCCBr`, the Potency result in assay [17], in assay [3], in assay [4], in assay [5], in [10] and in assay [11] was “inactive” each time. The Potency result in [12] was “inactive”. In addition, the outcome in [6] and in [7] was inactive.
Take `CC(=O)CC(c1ccc(Cl)cc1)c1c(O)c2ccccc2oc1=O` (centres undefined): the Potency entry in assay [1], in assay [2], in assay [3], in assay [4], in assay [5] and in [10] was “inactive” each time. Besides, the Potency result in [11], in assay [12], in [13], in assay [14], in [15] and in assay [16] was “inactive” throughout. Further, the outcome in assay [6], in assay [7], in assay [8] and in [9] was inactive.
For the molecule `CCC/C(=N\OCC)C1=C(O)CC(CC(C)SCC)CC1=O` (centres undefined), the Potency entry in assay [17], in assay [3], in assay [4], in [5], in assay [10] and in assay [11] was “inactive” each time. Besides, the Potency entry in [12], in assay [13], in assay [14] and in assay [16] was “inactive” in each case. Besides, the call in assay [6], in assay [7], in [8] and in assay [9] was inactive. For the same molecule, the Potency in assay [15] is 48.9 µM (active).
As to `COC(=O)C(c1ccccc1)C1CCCCN1` (centres undefined), the Potency result in assay [17], in [3], in assay [4], in [5], in assay [10] and in [11] was “inactive” each time. Besides, the Potency result in assay [12], in assay [14], in assay [15], in [19], in assay [20] and in [16] was “inactive” each time. Moreover, the molecule was classed as inactive in assay [6], in assay [7] and in assay [8]. Also, the max activation in assay [18] was -3.29%.
